The panel holds about 79,000 compounds, 15% with a hit somewhere; the sample as a whole holds those more often. Values without a mark were called inactive. Calls of active or inactive are those of the source. No stated cut-off is given here; in the data, active means growth inhibition above about 70%; inactive means the rest.
Experiment: NCI Yeast Anticancer Drug Screen. Data for the mgt1 strain (AID 153)
Conditions: S. cerevisiae mgt1 mutant growth inhibition, active compounds read high
Method: Growth inhibition of yeast strains with defined genetic alterations is measured as a screen for potential anti-cancer activity. Selected strains with alterations in DNA damage repair or cell cycle control were exposed to compounds and growth inhibition was measured relative to vehicle treated controls. The strain used in this assay is mgt1

SMILES | growth inhibition (at 1.2 µM) | growth inhibition (at 3.7 µM) | growth inhibition (at 11.0 µM) | growth inhibition (at 33.0 µM) | growth inhibition (at 100.0 µM)
O=P(NC1CCCCC1)(OCc1ccccc1)OCc1ccccc1 | -1% | 0% | 4% | 4% | 7%
O=c1ssc(=Nc2ccccc2)n1-c1ccccc1 | 0% | 2% | 0% | 12% | 39%
Cc1ccc(NC(=O)/C(CC2N=c3c(ccc4c(O)c5ccccc5c(O)c34)=NC2O)=N/NC(C)(C)C)cc1 (stereo not given) | 16% | 5% | -1% | 22% | 22%
CS(=O)(=O)OCCN(CCOS(C)(=O)=O)c1ccc(C=Nc2ccc(-c3csc(COc4ccccc4)n3)cc2)cc1 | -22% | -16% | 23% | 90% (active) | 91% (active)
Cc1ccc(Sc2ccccc2N)cc1 | 0% | -17% | -21% | 38% | 98% (active)
CN(C)/C=C/c1nnc([N+](=O)[O-])s1 | -7% | -5% | -5% | -5% | 98% (active)
CCCC/C([O-])=C1/C(=O)N(c2ccccc2)N=C1C.CCCC/C([O-])=C1/C(=O)N(c2ccccc2)N=C1C.[Cu+2] | -2% | -1% | 0% | 0% | -5%
Nc1ncc(-c2ccc(Br)cc2)s1 | 1% | -1% | 2% | 95% (active) | 98% (active)
